From PubChem BioAssay (NCATS)
Results filed as inconclusive are left out. The source made the active and inactive calls. Calls come from the whole dose curve; as a rule, active = well fitted curve in the direction sought with a large enough effect; inconclusive = small, poorly fitted or top-dose-only effect, or another doubt; inactive = no such curve, though single readings can be large; an effect the other way counts as inactive or inconclusive.

Assays:
[1] = target: Calcium and integrin-binding protein 1 (Homo sapiens) (UniProt Q99828); assay: Primary qHTS for Identification of Calcium Integrin Binding Protein 1 (CIB1) Competitor (AID 1508620); conditions: CIB1-GST / FITC-alphaIIb peptide fluorescence polarization; series mostly up to 57.7 µM;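 note: GST tagged CIB1 binding a fluorescein labelled alphaIIb integrin peptide tracer; top concentration of the series differs between compounds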
Method in brief: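 CIB1-GST (1 uM final) and compound incubated 15 min at room temperature before adding FITC-alphaIIb peptide tracer (100 nM final). Competition for binding read by fluorescence polarization (ex 480, em 540) after another 15 min at room temperature.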

[2] = Primary qHTS for inhibitors of nuclear receptor binding SET domain protein 2 (NSD2) in an isogenic RCH-ACV NSD2 p.E1099K mutant (9B) (AID 1645876); conditions: RCH-ACV NSD2 E1099K (9B) viability, CellTiter-Glo, 72 h; series mostly up to 44.9 µM; note: nearly all actives have a fitted effect of over 70% in size
[3] = Primary qHTS for inhibitors of nuclear receptor binding SET domain protein 2 (NSD2) in an RCH-ACV wild type WT cells (2C) (AID 1645877); conditions: RCH-ACV (leukaemia line) NSD2 WT (2C) viability, CellTiter-Glo, 72 h; series mostly up to 44.9 µM; note: nearly all actives have a fitted effect of over 70% in size
% is set by controls: 0 for no effect and ±100 for the full control effect.

Sequence of Calcium and integrin-binding protein 1 (Homo sapiens) (Q99828 whole entry, looked up): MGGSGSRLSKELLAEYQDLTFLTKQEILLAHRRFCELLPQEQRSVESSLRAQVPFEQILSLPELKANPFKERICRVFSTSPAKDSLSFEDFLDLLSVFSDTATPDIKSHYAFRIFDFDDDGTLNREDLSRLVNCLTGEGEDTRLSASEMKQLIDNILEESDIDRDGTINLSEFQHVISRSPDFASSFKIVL

O=C(O)CC/C=C\C[C@H]1CO[C@@H](c2ccccc2Cl)O[C@H]1c1ccccc1O
inactive: Potency [1] | Potency [2] | Potency [3]

CC1(C)CC[C@]2(C(=O)O[C@@H]3O[C@H](CO)[C@@H](O)[C@H](O)[C@H]3O)CC[C@]3(C)C(=CCC4[C@@]5(C)CC[C@H](O[C@H]6O[C@H](CO)[C@@H](O)[C@H](O[C@@H]7O[C@H](CO)[C@@H](O)[C@H](O)[C@H]7O)[C@H]6O)C(C)(C)C5CC[C@]43C)[C@@H]2C1 (stereo partly drawn)
inactive: Potency [1] | activity change, negative = viability loss [2] 3.49% [at 9.23 µM] | activity change, negative = cell killing [3] 2.79% [at 9.23 µM]

CC1(C)CCC2(C(=O)O)CCC3(C)C(=CCC4C5(C)CCC(O)C(C)(CO)C5C(O)CC43C)C2C1 (stereo not drawn)
inactive: Potency [1] | Potency [2] | Potency [3]

COc1ccc(C2(O)c3c(ccc4c3OC(C)(CCC=C(C)C)C=C4)NC(=O)C2OC)cc1 (stereo not drawn)
inactive: Potency [1] | Potency [2] | Potency [3]

CC(=O)OCC1OC(O[C@H]2CC[C@@]3(C)C(CC[C@]4(C)C3CC=C3[C@@H]5CC(C)(C)CC[C@]5(C(=O)O)CC[C@]34C)[C@]2(C)CO)C(O)C(O)C1OC1OC(C)C(O)C(OC2OCC(O)C(O)C2O)C1O (stereo partly drawn)
inactive: Potency [1] | activity change, negative = viability loss [2] -15.5% [at 9.23 µM] | activity change, negative = cell killing [3] -24% [at 9.23 µM]

C/C=C(\C)C(=O)OC[C@H]1O[C@@H](O[C@H]2[C@@H](O[C@H]3O[C@H](COC(=O)/C(C)=C/C)[C@@H](O)[C@H](O)[C@H]3O[C@@H]3O[C@H](CO)[C@@H](O)[C@H](OC(=O)/C(C)=C/C)[C@H]3O)O[C@H](COC(=O)/C(C)=C/C)[C@@H](O)[C@@H]2O)[C@H](O)[C@@H](O)[C@@H]1O
inactive: Potency [1] | activity change, negative = viability loss [2] -4.56% [at 9.23 µM] | activity change, negative = cell killing [3] -10.6% [at 9.23 µM]
